Results as given in PubChem BioAssay AID431 (Sanford-Burnham Center for Chemical Genomics, 2006).
Screen size: about 63,000 compounds; about 1,100 (1.7%) were called active.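 How the source made its calls: active means compounds whose percent cytotoxicity in the single-dose primary screen, scaled between solvent and toxic-drug controls, exceeds 50; inactive means the rest.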 What follows is part of a selection rich in actives, with near analogues and random picks from the rest. Potency and affinity values are given separately.

test: cytotoxicity in KRAS-transformed pancreatic duct cells, primary screen, cell-based, fluorescence, HTS (AID 431); conditions: HPDE-C7K KRASV12 cells, Alamar Blue viability, 48 h; at 10 µM; hits give high values;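 further: 0% = DMSO solvent wells and 100% = doxorubicin-treated wells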

SMILES | cytotoxicity
c1ccc(-c2cc(-c3nc(-c4cccnc4)no3)c3ccccc3n2)cc1 | -19.7% (inactive)
Clc1ccc(-c2nnc(-c3ccc(Br)o3)o2)c(Cl)c1 | 19.1% (inactive)
COc1cccc(-c2nc(NCCN3CCOCC3)c3ccccc3n2)c1O | 53.1% (active)
COc1cccc2[nH]c3c(N4CCN(Cc5ccc6c(c5)OCO6)CC4)ncnc3c12 | 44.8% (inactive)
O=C(NCc1ccco1)c1cccc(NC(=O)c2ccccc2)c1 | 33.2% (inactive)
O=S(=O)(Nc1cccc(-c2nc3cccnc3s2)c1)c1ccc2c(c1)OCCO2 | 50.4% (active)
COc1ccc(OC)c(S(=O)(=O)NCc2cn3c(C)csc3n2)c1 | -5.8% (inactive)
CC(C)c1ccc(OC(=O)NCCO)cc1 | -6.6% (inactive)
O=C1NC(c2ccncc2)Nc2ccccc21 (centres undefined) | -12.1% (inactive)
O=C(CC1Sc2ccccc2NC1=O)Nc1cccc(C(=O)O)c1 (centres undefined) | 2.1% (inactive)
COc1cccc(CN(C)CC(=O)NC(=O)NCc2ccco2)c1 | -9.5% (inactive)
CCOC(=O)C1=C(C)N=C2SC(CC)C(=O)N2C1c1cccc(F)c1 (centres undefined) | -16.9% (inactive)
ONC(=Nc1ccccc1)C(=Nc1ccccc1)NO | -6.3% (inactive)
C=CCN1C(c2ccccc2)=CS/C1=C(\C#N)c1nnc2n1CCCCC2 | -0.6% (inactive)
Cc1ccc(NCc2nnc3n2CCCCC3)cc1 | -2.7% (inactive)
O=C(NCc1ccccn1)C1CCC(=O)N1C1CCCC1 (centres undefined) | 2.2% (inactive)
Cc1ccc(S(=O)(=O)c2c(C)nn(C(C)(C)C)c2OC(=O)C2CCCC2)cc1 | -5.1% (inactive)
COc1ccc(OC)c(S(=O)(=O)n2nc(-c3ccccc3)cc2N)c1 | -10.9% (inactive)
CCN(CC)CCN1C(=O)C(=O)/C(=C(/O)c2ccc(Cl)cc2)C1c1ccncc1 (centres undefined) | -16.4% (inactive)
CCCC(c1nnnn1C(C)(C)CC)N(Cc1ccco1)Cc1cc2ccc(OC)cc2[nH]c1=O (centres undefined) | 55.7% (active)
Cn1cc(/C=N/n2cnc3sc4c(c3c2=O)CCCC4)c2ccccc21 | 7.8% (inactive)
O=C(Nc1nnc(-c2ccccc2Cl)o1)c1cccnc1 | 28.8% (inactive)
CCc1nc(OCCN(CC)CC)c2oc3ccccc3c2n1 | 15.9% (inactive)
c1ccc(-n2ncc3c(NCc4ccco4)ncnc32)cc1 | 7.1% (inactive)

SMILES | cytotoxicity
COc1ccc(C(=O)C(c2ccccc2)N2CCOCC2)cc1 (centres undefined) | -2.4% (inactive)
COC(=O)c1sc(NC(=O)C2CCCO2)c(C(=O)OC)c1C (centres undefined) | 19.4% (inactive)
Cc1nn(C)cc1/C=N/O | -2% (inactive)
CCCCn1c(SCC(=O)Nc2cc(C)on2)nc2ccsc2c1=O | -1.8% (inactive)
Cc1nc2sc(C(c3ccccc3)N3CCN(CCO)CC3)c(O)n2n1 (centres undefined) | -1.5% (inactive)
COCCn1c(SCC(=O)Nc2ncc(C)s2)nc2sc3c(c2c1=O)CCC3 | 14.3% (inactive)
Cn1c(N2CCN(c3ccccn3)CC2)nc2c1c(=O)n(Cc1ccccc1Cl)c(=O)n2C | 3.4% (inactive)
COc1ccccc1-c1nnc2n1N=C(C)CS2 | -13.6% (inactive)
CCOC(=O)C1=C(C)NC2=C(C(=O)CCC2)C1c1cc(OC)ccc1OC (centres undefined) | 1.4% (inactive)
COc1cc(-c2csc(C)n2)ccc1O | -3.1% (inactive)
Cc1cc2n(n1)C(c1ccccc1)Nc1ccccc1-2 (centres undefined) | 15.3% (inactive)
Cn1c(=O)c2c(nc(CN3CCN(c4ccc(F)cc4)CC3)n2CCN2CCOCC2)n(C)c1=O | -4.6% (inactive)
Cc1ccc2c(c1)C(c1ccccc1)N(C(=O)c1ccc(Br)o1)CC(=O)N2 (centres undefined) | -13.7% (inactive)
CCCn1c(=O)c(C(=O)Nc2nnc(C)s2)c(O)c2ccccc21 | 62.2% (active)
CCOC(=O)N1CCN(C(=O)Nc2ccc(Cl)cc2Cl)CC1 | 0.2% (inactive)
COC(=O)CN(c1cc(C(F)(F)F)ccc1Cl)S(C)(=O)=O | -0.9% (inactive)
Cc1ccc(-c2csc3ncnc(-n4nc(C)cc4N)c23)cc1 | -8.1% (inactive)
Cc1nnc(NC(=O)c2cc3n(n2)C(C(F)(F)F)CC(C2CC2)N3)s1 (centres undefined) | -34.9% (inactive)
Cc1sc2nc(SCC(=O)NCc3ccco3)n(-c3ccccc3)c(=O)c2c1C | 7.2% (inactive)
Cc1nc2c(C(=O)O)cnn2c(C)c1Cc1ccccc1F | -2.2% (inactive)
Cc1cc(C)nc(Nc2n[nH]c(COc3ccc(Cl)cc3)n2)n1 | 1.1% (inactive)
COC(=O)c1c(N)sc(C(C)=O)c1C | 0% (inactive)
Cc1nc(NCc2ccco2)c2c3c(sc2n1)CCC3 | 52% (active)
CCOC(=O)N1CCC(NC(=O)c2cc(S(=O)(=O)N3CCC4(CC3)OCCO4)ccc2F)CC1 | -4.2% (inactive)

SMILES | cytotoxicity
O=C(c1ccco1)N1CCN(c2c(-c3ccccc3)c3cc(Cl)ccc3[nH]c2=O)CC1 | 81.6% (active)
CC(C)c1nc2sc3c(NCc4ccco4)ncnc3c2c2c1COC(C)(C)C2 | -13.3% (inactive)
O=c1c2ccccc2[nH]c(=S)n1CCN1CCN(Cc2ccccc2)CC1 | 0.6% (inactive)
Cn1c(=O)c2c(nc(Br)n2Cc2c(F)cccc2Cl)n(C)c1=O | -11.4% (inactive)
COc1cc2c(C#N)c(N3CCCCC3)nc(N)c2c(N)n1 | 56.9% (active)
CC1=CC(C)(C)Nc2ccc(C)cc21 | -5% (inactive)
Cc1cc(C)c(S(=O)(=O)Nc2ccc(O)cc2)cc1C | 13% (inactive)
Cn1cc(C(=O)NC2CCCCCCC2)c(=O)c2cc(S(=O)(=O)N3CCCC3)ccc21 | -3.8% (inactive)
Cn1c(=O)c2cc(S(=O)(=O)N3CCN(c4cccc(C(F)(F)F)c4)CC3)ccc2n(C)c1=O | -3.4% (inactive)
CN(C)CCCN1c2ccccc2CCc2ccccc21 | 20.3% (inactive)
COc1ccc(-c2nc3ccccc3s2)cc1O | -3.4% (inactive)
COc1ccc(-n2nnnc2S(=O)(=O)Cc2ccc(C(=O)O)cc2)cc1 | 2.6% (inactive)
CCN1C(=O)c2cccc3c(S(=O)(=O)Nc4ccccc4OC)ccc1c23 | 15.9% (inactive)
COc1ccc(-c2ccc(SCC(=O)N3CCOCC3)nn2)cc1 | -3.5% (inactive)
CCOC(=O)c1c(C)oc2c1c(C(c1cccnc1)N1CCN(C)CC1)c(O)c1ccccc12 (centres undefined) | 125% (active)
O=C(CCC1CCCC1)Nc1ccon1 | -5.5% (inactive)
CCN1CCN(c2ncc(C(=O)Nc3cc(Cl)c(OC)cc3OC)c3ccccc23)CC1 | 11.7% (inactive)
COc1cccc(-c2nnc(NC(=O)c3ccc(S(=O)(=O)N(CC(C)C)CC(C)C)cc3)o2)c1 | 55.5% (active)
Cc1c(C(C)O)nnn1-c1nonc1N (centres undefined) | 7.8% (inactive)
CCN(CC)CCNC(=O)c1cc2c(=O)n(C)c3ccccc3c2n1C | -20% (inactive)
CCOc1ccccc1N1CCN(C(=O)Nc2cccc(Cl)c2)CC1 | -2.1% (inactive)
CCOC(=O)/C=C1\NC(C)(C)Cc2cc(OC)c(O)cc21 | 5.5% (inactive)
Cc1cccc(-n2c(SCC(=O)Nc3nonc3C)nnc2-c2ccoc2C)c1 | -13.8% (inactive)
CCCCNc1ncnc2c1cnn2-c1ccc(Cl)cc1 | 28.5% (inactive)

SMILES | cytotoxicity
CN(C)c1oc(-c2ccc(OCc3ccc(Cl)cc3)cc2)nc1C#N | 51.7% (active)
CCCC(C(=O)NCc1ccc(OC)cc1)N(Cc1ccco1)C(=O)c1snc(C(N)=O)c1N (centres undefined) | -4% (inactive)
CCc1ccccc1NC(=O)C(CC)Sc1nc2cc3c(cc2c(=O)n1Cc1ccco1)OCO3 (centres undefined) | 10.9% (inactive)
O=C(CCc1ccccc1)Nc1ccc(N2CCOCC2)cc1 | 2.6% (inactive)
N#Cc1nc(-c2ccc(OCc3ccccc3)cc2)oc1NCc1cccnc1 | 12.7% (inactive)
CCn1c2ccccc2c2nnc(SCCCn3c(=O)[nH]c4ccccc43)nc21 | 2.7% (inactive)
O=C(Nc1cc(Cl)ccc1O)c1cc2n(n1)C(C(F)(F)F)CC(c1ccc3c(c1)OCO3)N2 (centres undefined) | -19.1% (inactive)
O=C(Nc1ccccc1F)C1CCCN(S(=O)(=O)c2cccc3cccnc23)C1 (centres undefined) | 7% (inactive)
COc1cccc(NC2=NC3(CCCCC3)N=C(N)N2)c1 | -1.1% (inactive)
O=C(Nc1ccc2nc[nH]c2c1)c1ccco1 | 16.9% (inactive)
CCc1nnc(NC(=O)CSc2nnc(Cc3ccccc3)n2-c2ccccc2)s1 | -4.7% (inactive)
Clc1ccc(Cc2noc(Cc3ccccc3)n2)cc1Cl | -5% (inactive)
O=C(NC1CCCCCCC1)c1c(O)c2ccccc2[nH]c1=O | -19.1% (inactive)
CN(CC(=O)Nc1ccccc1Cl)C(=O)COC(=O)CNC(=O)c1ccc(Br)o1 | -18.6% (inactive)
Cc1c(/C=N/n2cnnc2)c2ccccc2n1CCOc1ccccc1 | 43.4% (inactive)
CCOC(=O)CSC1=C(C#N)C(c2ccco2)C(C(=O)Nc2cccc(C(F)(F)F)c2)=C(C)N1 (centres undefined) | 28.1% (inactive)
CCOC(=O)c1cnc(=O)[nH]c1C | 1.1% (inactive)
CCc1cccc(Nc2cc(C)nc3ncnn23)c1 | -4.4% (inactive)
COc1ccc(N2C(=O)CC(Sc3nccc(C)n3)C2=O)cc1 (centres undefined) | 9.4% (inactive)
N#CC1=C(N)NC(SCC(=O)Nc2ccccc2)=C(C#N)C12CCCC2 | 0.4% (inactive)
N#Cc1nc(COc2ccccc2)oc1NCCN1CCOCC1 | -18.1% (inactive)
CCC1Oc2ccc(C)cc2N(CC(=O)NCCC2=CCCCC2)C1=O (centres undefined) | 0% (inactive)
